HEK cytotox: HEK 293 cell cytotoxicity; actives 6.6% (n = 94,000); HEK 293 viability, ATP luminescence (CellTiter-Glo), 48-72 h; AID 1345083; Potency, µM (titrated, usually from 115 µM), inactives show top-dose activity change, negative = cytotoxicity, usual class: inhibitors; note: nearly all actives have a fitted effect of over 60% in size
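Cytotoxicity was scored by loss of ATP-coupled luminescence (CellTiter-Glo) in HEK 293 cells. Compound treatment ran 48 or 72 hr at 37 degree Celsius, 5% CO2, 95% humidity.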
NIH3T3 tox: cytotoxic compounds in NIH 3T3 cells; actives 4.3% (n = 94,000); Potency, µM (highest dose often 96.7 µM), inactives show at the top dose activity change, negative = cytotoxicity, most hits filed as inhibitors; NIH 3T3 viability, CellTiter-Glo ATP luminescence, 48-72 h; note: nearly all actives have a fitted effect of over 55% in size
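Viability of NIH 3T3 cells after 48 or 72 hr compound treatment at 37 °C was assessed by CellTiter-Glo, with luminescence imaged following a 10 min room-temperature step.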
FLuc inh: blocks purified firefly luciferase enzyme activity | P08659 | purified P. pyralis luciferase, luminescence, biochemical | Potency, µM (doses to about 115 µM), usual class: inhibitors | actives 2.5% (n = 76,000); note: nearly all actives have a fitted effect of over 65% in size
Target sequence (P08659 whole entry, looked up): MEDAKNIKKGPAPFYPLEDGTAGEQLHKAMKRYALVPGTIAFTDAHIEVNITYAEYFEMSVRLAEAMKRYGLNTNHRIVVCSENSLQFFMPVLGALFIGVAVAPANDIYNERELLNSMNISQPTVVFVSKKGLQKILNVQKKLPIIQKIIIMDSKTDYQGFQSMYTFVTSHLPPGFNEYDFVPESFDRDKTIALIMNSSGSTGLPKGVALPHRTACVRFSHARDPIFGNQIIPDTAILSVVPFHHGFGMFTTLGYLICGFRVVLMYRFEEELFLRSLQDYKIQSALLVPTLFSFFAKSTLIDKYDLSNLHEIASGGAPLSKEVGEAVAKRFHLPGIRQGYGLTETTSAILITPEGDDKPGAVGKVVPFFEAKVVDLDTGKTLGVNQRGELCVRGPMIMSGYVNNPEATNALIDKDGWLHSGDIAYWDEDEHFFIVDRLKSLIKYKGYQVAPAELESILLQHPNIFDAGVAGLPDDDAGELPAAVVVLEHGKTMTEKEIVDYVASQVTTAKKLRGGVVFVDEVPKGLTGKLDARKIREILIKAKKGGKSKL
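Inhibitors were tested against purified firefly luciferase in a biochemical, low-substrate format (both substrates at 10uM) and luminescence measured with a CCD imager.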
GPT2 inhibitor: blocks human glutamate pyruvate transaminase 2 | Q8TD30 | Potency, µM (titrated, usually from 57.7 µM), inactives show top-dose activity change, negative = inhibition, usual class: inhibitors | Recombinant GPT2, coupled pyruvate oxidase/HRP Amplex Red fluorescence | actives 0.25% (n = 100,000); note: nearly all actives have a fitted effect of over 60% in size
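Fluorescence of coupled pyruvate oxidase/HRP/Amplex Red system (50uM Amplex, 30 min, dark) reports pyruvate formed by GPT2. Enzyme reaction: 10ng/uL GPT2, 2mM L-alanine, 250uM a-KG, 30 min room temperature, pH 7.5; 50uM AOA control.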
NPR1 antag: human Npr1 receptor antagonism; HEK293 hNpr1 GloSensor cGMP, ANP-stimulated luminescence; P16066; Potency, µM (highest dose often 46.3 µM), for the others: at the highest dose activity change, negative = inhibition, most hits filed as inhibitors; AID 1347048; actives 1.6% (n = 76,000); calls by dose curve; note: nearly all actives have a fitted effect of over 60% in size
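HEK293 cells stably expressing human Npr1 and cGMP GloSensor pGS-40F, loaded 2 h with 2% GloSensor reagent, given compound 30 min at room temperature. Luminescence read before and 20 min after 0.1 nM hNppA.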
* hit, by the source's call; i = inactive; ? = inconclusive; . = not tested or not shown; [ ] = another dose, or the depositor's remark. An excerpt weighted towards active compounds, which were near 10% of everything screened. Unless noted, calls come from the whole dose curve; as a rule, active = well fitted curve in the direction sought with a large enough effect; inconclusive = small, poorly fitted or top-dose-only effect, or another doubt; inactive = no such curve, though single readings can be large; an effect the other way counts as inactive or inconclusive. % is set by controls: 0 for no effect and ±100 for the full control effect; potency is the fitted concentration of half-maximal effect.

SMILES	HEK cytotox	NIH3T3 tox	FLuc inh	GPT2 inhibitor	NPR1 antag
CC(=O)Nc1cccc(-c2ccc3c(n2)CN(Cc2ccccc2)C(=O)CO3)c1	?	?	i	-5%[88.5 µM]	0%[70.6 µM]
COc1ccccc1NC(=O)c1cc(-c2ccccc2C(F)(F)F)nc2c1cnn2C	45µM*	?	.	.	.
O=C(NCc1ccccc1)C1CCN(C(=O)c2ncn3c2COC(c2ccc(Cl)cc2)C3)CC1 (stereo not given)	11%	i	?	i	4%
COc1ccc(NC(=O)N2Cc3[nH]cnc3C[C@H]2c2nc(-c3ccc(OC)cc3)no2)cc1	-9%	?	?	-10%	-29%
COc1cccc(-c2cn3cc(C(=O)NCCc4ccc(Cl)cc4)nc3s2)c1	32µM*	-13%	.	i	.
CC1(C(=O)NCc2ccncc2)CCCc2cnc(NCc3ccccc3)nc21 (stereo not given)	89µM*	25µM*	i	?	-2%[70.6 µM]
COc1cccc(-c2ccc3ncn(-c4ccc(F)cc4F)c(=O)c3n2)c1	?	50µM*	?	-12%[88.5 µM]	6%[70.6 µM]
CS(=O)(=O)N1CC2(CCCN2Cc2cccc(C(N)=O)c2)Cc2ccccc21 (stereo not given)	-24%	-23%	i	-21%	1%
COc1cc(-c2onc(C)c2C(=O)N(C)Cc2ccccc2)cc(OC)c1OC	?	?	i	1%	-19%
Cc1ccc(-c2ccccc2CN2CCN(C(=O)c3ccccc3)CC2)cc1Cl	?	?	.	5%	.
Cn1nccc1C(=O)NCC1Cn2cccc2CN1Cc1ccccc1 (stereo not given)	79µM*	?	i	i	-5%
O=C(NCc1c[nH]c2ncccc12)c1ccccc1	-9%[172 µM]	?	i	i	6%[70.6 µM]
CN(C)c1cccc(-c2nc(N3CCOCC3)cc3c2CN(Cc2cnn(C)c2)C3=O)c1	?	45µM*	i	i	3%[70.6 µM]
Cn1ncc2c(N3CCN(S(N)(=O)=O)CC3)nc(C3CCCC3)nc21	-25%	40µM*	i	i	-2%
CC(C)CNC(=O)c1cn2cc(-c3cccnc3)sc2n1	?	?	.	i	.
COc1cccc(CN2C(=O)OC3(CCN(Cc4ccccn4)CC3)C2(C)c2cccnc2)c1 (stereo not given)	4%	?	i	0%	0%
O=C(NCc1ccc(F)cc1)c1cnc2n[nH]c(-c3ccccc3)c2n1	?	50µM*	i	-1%[88.5 µM]	-26%[70.6 µM]
Cc1ccc(-c2cn3c(n2)CO[C@@H](CNC(=O)c2ccc(Cl)cc2)C3)cc1	?	?	40µM*	-8%[88.5 µM]	?
CC(=O)N1CCC2(CCN(C(=O)c3ccc(Cl)cc3)CC2)Oc2ccccc21	?	?	.	-25%	.
CCc1cc(=O)n(CC(=O)NCc2cccc(OC)c2)c(N2CCOCC2)n1	1%	2%	i	2%	2%
O=C(Cc1cccc(F)c1)NCC(=O)N1CCCCCCNC(=O)CC1c1ccccc1 (stereo not given)	-20%	-22%	i	3%	-10%
COc1ncc(-c2ccc3ncn(-c4ccc(F)cc4F)c(=O)c3n2)cn1	89µM*	?	i	1%[88.5 µM]	-2%[70.6 µM]
Cc1ccc(C(=O)N[C@H]2CO[C@H]3[C@@H]2OC[C@@H]3Nc2nccc(C(C)(C)C)n2)cc1	63µM*	?	?	-4%[88.5 µM]	?
CN(CC1CCN(CCc2ccc(F)cc2)CC1)C1CCC1	?	-31%	i	i	3%
N#Cc1cccc(-c2ccnc(N[C@H]3CO[C@H]4[C@@H]3OC[C@H]4OC(=O)Nc3cccc4ccccc34)n2)c1	22µM*	?	i	?	-29%
COc1cccc(S(=O)(=O)N2CCC3(CC2)C(OC)CN3c2cccc(F)c2)c1 (stereo not given)	-13%	-12%	i	-5%	-2%
O=C(c1ccc2oc(-c3ccncc3)nc2c1)N1CCCCC1	40µM*	?	.	-13%	.
COc1ccc2nc([C@H]3CCN(Cc4cccc(OC(F)(F)F)c4)C3)[nH]c2c1	100µM*	89µM*	?	-14%[88.5 µM]	?
CCNC(=O)NC1(Cc2cc(-c3ccc(OC)cc3)on2)COC1	?	3%[174 µM]	i	i	-1%[70.6 µM]

From PubChem BioAssay
